The values that follow come from PubChem BioAssay (NCI).

Test [1] is described as follows: NCI Yeast Anticancer Drug Screen. Data for the rad50 strain (AID 155).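 Also: 0% = growth of vehicle-only cultures of the same strain.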 To be noted: S. cerevisiae rad50 strain growth inhibition; at 50.0 µM; stronger effect = higher value. In outline: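 Relative growth inhibition (compound vs vehicle) was measured in yeast with a defined repair-gene alteration.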
The nature of test [2]: NCI Yeast Anticancer Drug Screen. Data for the mec2-1 strain (AID 157). The conditions noted are these: S. cerevisiae mec2-1 strain, at 50.0 µM, stronger effect = higher value. In outline: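 Cells of the genetically defined mec2-1 yeast strain are incubated with test compound. Inhibition of growth is calculated against vehicle-treated controls.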
Test [3] can be described thus: NCI Yeast Anticancer Drug Screen. Data for the sgs1 mgt1 strain (AID 161).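 Also: 0% = growth of cultures given vehicle only.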 The conditions noted are these: S. cerevisiae sgs1 mgt1 strain, at 50.0 µM, stronger effect = higher value. In outline:
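Test agents were incubated with a DNA-repair-mutant yeast strain. Growth was then read and compared against vehicle-treated controls.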

A short description of test [4]: NCI Yeast Anticancer Drug Screen. Data for the cln2 rad14 strain (AID 165).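 Also: 0% = growth equal to vehicle treated cultures.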 To be noted: S. cerevisiae cln2 rad14 strain, at 50.0 µM, stronger effect = higher value. In outline:
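The screen exposed genetically defined yeast (cln2 rad14) to test compounds and scored growth inhibition relative to vehicle-treated controls.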

Test [5] is described as follows: NCI Yeast Anticancer Drug Screen. Data for the bub3 strain (AID 167). To be noted: S. cerevisiae bub3 mutant strain, at 50.0 µM, stronger effect = higher value. A digest of the protocol: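 Screening used yeast with an engineered genetic alteration affecting cell cycle control. Compound-exposed cultures were compared with vehicle cultures, and reduced growth was taken as inhibition.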

Test [6] in a line: NCI Yeast Anticancer Drug Screen. Data for the mlh1 rad18 strain (AID 175). The conditions noted are these: S. cerevisiae mlh1 rad18 strain growth inhibition; at 50.0 µM; stronger effect = higher value. In outline:
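Compound-treated yeast growth, normalised to vehicle controls. Strain bears defined DNA repair mutations.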

Compounds without any hit were thinned out: in the full panel of roughly 79,000, 15% have a hit. A number with no mark means an inactive call. The source made the active and inactive calls. Rule as the data show it: active = growth inhibition above about 70%; inactive = the rest.

Turning to `Cn1nc2ccc3nccc(NCCNCCCl)c3c2n1`, the growth inhibition in test [1] was 6.95%; in test [2], -30.8%; in test [3], -22.1%; in test [4], 2.7%; in test [5], -19.2%; in test [6], -20.8%.
Consider `CC(Cl)CN1CCN(CC(C)Cl)CC1` (centres undefined), for which the growth inhibition was 2.95% in test [1]; -16.7% in test [2]; 34.4% in test [3]; 4.4% in test [4]; 31.9% in test [5]; -10.3% in test [6].
For the compound `CCOP(=O)(OCC)C(O)c1ccc(Cl)cc1` (centres undefined), the growth inhibition in test [1] is -5.1%; in test [2], -13.8%; in test [3] it was -0.6%; in test [4], -9.35%; in test [5], 22.3%; in test [6], -11.3%.
Take `CCCCCC1(C(C)C)C(=O)NC(=O)NC1=O`: the growth inhibition in test [1] was 3.1%; in test [2], 8.65%; in test [3] it was 1.5%; in test [4] it was 15.3%; in test [5] it was -0.6%; in test [6], 6.35%.
On to `CCCCCCCCCCC(=O)O`, for which the growth inhibition in test [1] was 0.25%; in test [2], -2.2%; in test [3] it was 24.9%; in test [4], -4.65%; in test [5], -15.4%; in test [6], 15.2%.
With `C[Si]1(C)CCCC2(C1)C(=O)NC(=O)NC2=O`, the growth inhibition in test [1] is -31.6%; in test [2], -17.3%; in test [3] it was -9%; in test [4], -1.75%; in test [5], -4.2%; in test [6], -41.5%.
Turning to `CN1C(c2cccnc2)=NCC12CCCC2`, the growth inhibition was -2.95% in test [1]; -10.1% in test [2]; 6.45% in test [3]; -17.2% in test [4]; -10.2% in test [5]; -9.45% in test [6].
With `CCC(=O)c1ccc(OC)c(OC)c1`, the growth inhibition in test [1] was 7%; in test [2] it was -1.3%; in test [3] it was -0.15%; in test [4] it was -2.85%; in test [5], 15.7%; in test [6] it was 1.75%.
For the compound `COc1ccc(OC)c(CCc2cc(OC)ccc2OC)c1`, the growth inhibition in test [1] is -7.85%; in test [2] it was -13.2%; in test [3] it was -9.95%; in test [4], -40.1%; in test [5], 13.2%; in test [6], -28%.
For `[Cl][Hg][c]1cccs1`, the growth inhibition in test [1] is 99.6% (active); in test [2], 99.8% (active); in test [3], 99.5% (active); in test [4] it was 99.5% (active); in test [5] it was 99.7% (active); in test [6], 99.6% (active).
`Cn1c[n+](C)nn1`: the growth inhibition in test [1] is -2.75%; in test [2], -12.8%; in test [3], -1.3%; in test [4], -29.1%; in test [5], -3.25%; in test [6], -18.2%.
Consider `COc1ccc(CCl)cc1CCl`, for which the growth inhibition is -24.2% in test [1]; -62.8% in test [2]; -7.25% in test [3]; 5.85% in test [4]; -26.4% in test [5]; -43.7% in test [6].
For the compound `CN(C)CCCNc1c2c(nc3ccc(Cl)cc13)CCCC2`, the growth inhibition in test [1] was -1.2%; in test [2], -20.4%; in test [3], -31.8%; in test [4], 6.6%; in test [5], 9.15%; in test [6], -7.3%.
Take `CC(C)c1cc2c(cc1O)C1(C)CCCC(C)(C)C1=CC2=O` (centres undefined): the growth inhibition in test [1] was -1.65%; in test [2] it was -28.9%; in test [3], -8.15%; in test [4], -17%; in test [5], -5.8%; in test [6], -13.1%.
With `Cc1ccc(N)cc1`, the growth inhibition in test [1] was 2.1%; in test [2], -2.55%; in test [3], -7.2%; in test [4], -1.1%; in test [5] it was 9.4%; in test [6], 1.3%.
In the case of `NC(=O)c1c[se]c(C2OC(CO)C(O)C2O)n1` (centres undefined), the growth inhibition in test [1] was -13.1%; in test [2] it was -8.75%; in test [3], -9.75%; in test [4], -3.25%; in test [5], -14.8%; in test [6], -9.95%.
For the compound `COC(=O)C1(F)C(=O)NC(=O)NC1O` (centres undefined), the growth inhibition was -4.6% in test [1]; -2.75% in test [2]; 3.5% in test [3]; 14.7% in test [4]; 0.85% in test [5]; 2.25% in test [6].
As to `CCCCCCCCCCCCN(C)C`, the growth inhibition in test [1] was 45.4%; in test [2], 28.7%; in test [3] it was 35.9%; in test [4] it was -6.2%; in test [5] it was 29.1%; in test [6] it was 37.9%.
As to `O=C1CCC(=O)N1c1ccc([As](=O)(O)O)cc1`, the growth inhibition in test [1] is -2.55%; in test [2], -9.15%; in test [3], 13.2%; in test [4] it was -28.1%; in test [5], 0.6%; in test [6], -16.9%.
Take `CCCC[N+]1(C)CCCC1c1cccnc1` (centres undefined): the growth inhibition was -15.5% in test [1]; -7.1% in test [2]; 5.3% in test [3]; -10.2% in test [4]; -10.8% in test [5]; -7.85% in test [6].
With `O=C1c2ccccc2C(=O)N1N1CC1c1ccccc1` (centres undefined), the growth inhibition in test [1] is -8.2%; in test [2] it was -36.1%; in test [3], 8.1%; in test [4] it was 18.2%; in test [5], 6.5%; in test [6], -1%.
On to `C=C(Nc1nc2ccc(C)cc2s1)C(=O)C(CC)C(=O)C(CC)CC1C(=O)NC(=O)NC1=O` (centres undefined), for which the growth inhibition in test [1] is -23.4%; in test [2], -13.6%; in test [3], 4.35%; in test [4] it was -31.8%; in test [5] it was -32.6%; in test [6], -0.2%.
`O=C(Nc1ccccc1)Nc1ccc(N(CCCl)CCCl)cc1`: the growth inhibition in test [1] was 21.8%; in test [2], 18.6%; in test [3] it was 10.8%; in test [4], 13.5%; in test [5] it was 13.7%; in test [6] it was 31.8%.
On to `CC1(C)N=C(N)N=C(N)N1c1ccc(OCCOc2ccc(S(=O)(=O)F)cc2)cc1`, for which the growth inhibition in test [1] is -11.1%; in test [2], -14.4%; in test [3], -2.05%; in test [4], -59.4%; in test [5], -10.7%; in test [6], -18.4%.
For the compound `COc1cc(O)c2c(O)c3c(=O)cc(C)oc3cc2c1`, the growth inhibition was -9.75% in test [1]; -6.2% in test [2]; 20.6% in test [3]; 12.6% in test [4]; -1.95% in test [5]; -5.35% in test [6].
With `C=CC1CN2CCC1CC2C(O)c1ccnc2ccccc12` (centres undefined), the growth inhibition is 11.9% in test [1]; -3.7% in test [2]; 5.95% in test [3]; 10.9% in test [4]; 20.1% in test [5]; 4.1% in test [6].
For the compound `CCCCCC(=O)c1c(O)cc2c(c1O)C(=O)c1c(O)cc(O)cc1C2=O`, the growth inhibition was 10.2% in test [1]; 2.25% in test [2]; 6.1% in test [3]; 10.3% in test [4]; 8.35% in test [5]; -5.7% in test [6].
Take `COC(=O)C[N+]1(C)C2CCC1CC(O)C2` (centres undefined): the growth inhibition was 1.5% in test [1]; 2.75% in test [2]; 0.55% in test [3]; -23.3% in test [4]; -17.1% in test [5]; 9.95% in test [6].
With `O=C1C=CC(=Nc2ccc(N(CCCl)CCCl)cc2)C=C1`, the growth inhibition in test [1] was 39.5%; in test [2], 18.8%; in test [3], 13.3%; in test [4], 3.5%; in test [5] it was 7.1%; in test [6], 3.5%.
Take `COC(=O)C1=CO[C@@H](C)[C@@H]2CN3CCc4c([nH]c5cc(OC)ccc45)[C@@H]3C[C@H]12`: the growth inhibition in test [1] was -0.2%; in test [2], -28.9%; in test [3] it was -11.1%; in test [4] it was -2.9%; in test [5], -27%; in test [6], -19.2%.
Turning to `[CH3][Sb]1([Br])[CH2]CC[CH2]1`, the growth inhibition in test [1] is 6.8%; in test [2] it was 15.2%; in test [3] it was 5.85%; in test [4], -1.6%; in test [5], -11.8%; in test [6], 3.05%.
On to `Cc1cccc(C#N)c1`, for which the growth inhibition in test [1] is 3.55%; in test [2] it was -26.1%; in test [3], 1.2%; in test [4] it was -1.4%; in test [5], -7%; in test [6], -0.05%.
`[NH-]C(CCC(N)=O)C(=O)O.[NH-]C(CCC(N)=O)C(=O)O.[Pd+2]` (centres undefined): the growth inhibition in test [1] was -14.6%; in test [2], -3.2%; in test [3] it was -7.55%; in test [4], -71.6%; in test [5], -1.1%; in test [6] it was -8.1%.
As for `CCCC/C=C(/C)C1(CC)C(=O)NC(=O)NC1=O`, the growth inhibition in test [1] was 5.05%; in test [2] it was 14.2%; in test [3], -2%; in test [4] it was -28.1%; in test [5] it was -7.3%; in test [6], 4.6%.
As to `C[C@]12CC[C@H]3[C@@H](CC[C@]4(O)C[C@@H](O)CC[C@]34CO)[C@@]1(O)CC[C@@H]2C1=CC(=O)OC1`, the growth inhibition in test [1] was -6.1%; in test [2], -23.1%; in test [3], -17.6%; in test [4], 0.45%; in test [5], 1.35%; in test [6], -16.9%.
For `O=c1c2ccccc2nc(-c2ccccc2Cl)n1-c1nnc(C(F)(F)F)s1`, the growth inhibition in test [1] was -13.8%; in test [2], -13.1%; in test [3] it was 18.3%; in test [4], 6.15%; in test [5] it was -13.2%; in test [6], -6.5%.
Consider `COc1ccc2c(c1)[C@@]13CCCC[C@H]1[C@@H](C2)N(C)CC3=O`, for which the growth inhibition in test [1] was 41.5%; in test [2], 26.9%; in test [3] it was -14.3%; in test [4] it was 9.65%; in test [5], 3%; in test [6] it was -48%.
For `CN(C)P1(=O)OCC(C(C)(C)C)CN1c1ccccc1` (centres undefined), the growth inhibition in test [1] is -6.6%; in test [2], 2.95%; in test [3], -2.8%; in test [4], -22.2%; in test [5], -12.9%; in test [6] it was -14.3%.
In the case of `O=C(C[n+]1ccccc1)C1CCCC2CC3CCCCC3CC21` (centres undefined), the growth inhibition in test [1] was 1.9%; in test [2], 18.3%; in test [3], 29.9%; in test [4], 13.8%; in test [5] it was 22.1%; in test [6] it was 37.6%.
